SMILES strings stand for the structures. This is part of a sample that, as a whole, favours compounds with a hit. Of some 83,000 tested, about 20% had one in any assay.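 Cells were grown in 96-well plates and exposed to the test compound at a single concentration for 48 hours; results are reported as percent growth, with values below 10 considered active.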 A number with no mark means an inactive call. Active and inactive are the calls of the source.

For the first assay, the system named is SK-MEL-2 melanoma. Briefly: NCI-60 one-dose screen, 48 h (100 = growth as untreated, 0 = no growth, -100 = all killed). Particulars: 10 µM unless noted.
`Nc1cc2nc3ccccc3sc-2cc1=O`: the growth is 89.4%.

As for `C#Cc1nc(Nc2cc(C)[nH]n2)c2ccccc2n1`, the growth is -53.2% (active).

For `CCOC(=O)c1nc(Nc2cc(C)[nH]n2)c2ccccc2n1`, the growth was 89.4%.

In the case of `O=C(/C=C/c1ccc(Cl)cc1)/C=C/c1cc2ccccc2[nH]c1=O`, the growth is 98.2%.

Turning to `CCOC(=O)c1ccc2c(c1)nc(/C=C/c1ccc(Cl)cc1)n2-c1cc(C(C)(C)C)[nH]n1`, the growth was 79.6%.

`CC(=O)OCC(=O)C1CCC=CC1OC(C)=O` (stereo unspecified): the growth is 88.3%.

Consider `COc1cc(C2CC(=O)c3c(C)nn(-c4nc5ccccc5[nH]4)c3C2)cc(OC)c1OC` (stereo unspecified), for which the growth is 91.2%.

Take `CC1(C)OCC2OC3(C(=O)O)OC(C)(C)OC3C2O1` (stereo unspecified): the growth was 105%.

As for `COc1ccc(C(=O)c2sc3nc(-c4ccccc4OC)ccc3c2N)cc1OC`, the growth was 89.5%.

On to `COc1ccc(C(=O)c2sc3nc4c(cc3c2N)CCCC4)cc1OC`, for which the growth is 25.3%.

On to `Cc1ccc2c(NCCCN(C)C)c3c(C)nn(C)c3nc2c1`, for which the growth was 44%.

Consider `Cc1ccc(NC(=O)c2sc3nc4c(cc3c2N)C(=O)CCC4)cc1C`, for which the growth was 37%.

Consider `COc1c(C2CC(=O)Nc3c2cnn3Cc2ccco2)cc2c(c1OC)OCO2` (stereo unspecified), for which the growth is 46.3%.

Take `Cc1ccn2c(-c3csc(Nc4cccc(O)c4)n3)c(C)nc2c1`: the growth was 24.2%.

In the case of `NC(CC(=O)O)C(=O)OCc1ccccc1` (stereo unspecified), the growth is 94.8%.

Consider `O=C1Nc2ccc(Br)cc2C12CC(c1ccccc1)=NN2` (stereo unspecified), for which the growth is 74.9%.

For `Cc1cc(Nc2nc(N3CCNCC3)nc3ccccc23)n[nH]1`, the growth is 53.6%.

Take `CCc1ccccc1NC(=O)c1sc2nc3c(cc2c1N)C(=O)CCC3`: the growth is 19.9%.

For `CCOC(=O)N1CCN(c2nc(Nc3cc(C)[nH]n3)c3ccccc3n2)CC1`, the growth was 52.4%.

In the case of `CN1CCCCC1CCN1c2ccccc2Sc2ccc(Cl)cc21` (stereo unspecified), the growth is 71.2%.

For `COc1c(Cl)cc(Cl)cc1Cl`, the growth is 117%.

Take `Cc1cc(Nc2nc(N3CCOCC3)nc3ccccc23)n[nH]1`: the growth is 51.5%.

Consider `COc1ccc(C2CC(=O)Nc3c2c(C)nn3-c2nc3ccccc3[nH]2)cc1` (stereo unspecified), for which the growth is 100%.

With `COc1cc(-c2cc(-c3nc4ccc(Cl)cc4[nH]3)[nH]n2)cc(OC)c1OC`, the growth was 55.8%.

In the case of `Cc1noc(C)c1-c1cc(O)cc(C(O)c2ccccc2)c1` (stereo unspecified), the growth is 60.4%.

For `COc1ccc(-c2nc(Nc3cc(C)[nH]n3)c3ccccc3n2)cc1`, the growth was 59.7%.

For `Cc1cc(Nc2nc(-c3cccnc3)nc3ccccc23)n[nH]1`, the growth was 38.8%.

Take `CC#Cc1nc2ccccc2c(=O)[nH]1`: the growth is 45.4%.

For `O=C(Nc1ccc(F)cc1)Nc1ccc(CCO)cc1`, the growth is 112%.

As for `CCCCNC(=O)NS(=O)(=O)c1ccc(N2N=C(c3cc(C)ccc3C)CC2c2cc(OC)c(OC)c(OC)c2)cc1` (stereo unspecified), the growth was 54.9%.

As to `COc1cc(C2C(C(=O)c3cccs3)=C(O)C(=O)N2CCN2CCOCC2)cc(OC)c1OC` (stereo unspecified), the growth is 102%.

As for `NCc1cn2cc(Cl)sc2n1`, the growth is 102%.

For the compound `CCCCCCCCCCCCN1CCCC(C)C1` (stereo unspecified), the growth is 89.6%.

For the compound `O=c1c2cccc3c(Nc4ccccn4)ccc(c32)c2nc3ccccc3n12`, the growth is 80.5%.

`Cc1ccc(S(=O)(=O)N(CCc2ccc(Cl)cc2)S(=O)(=O)c2ccc(C)cc2)cc1`: the growth is 75.3%.

On to `O=C(N/N=C/c1ccc(O)cc1O)c1cccnc1`, for which the growth was 55.6%.

With `CNC(=S)N/N=C/CSC/C=N/NC(=S)NC`, the growth was 98.7%.

`COc1ccc(-c2c(C)noc2-c2ccc(O)cc2O)cc1`: the growth is 101%.

The subject of another assay is SN12C renal. Described as above. Particulars: 10 µM unless noted.
Regarding `Nc1cc2nc3ccccc3sc-2cc1=O`, the growth is 60.7%.

Consider `C#Cc1nc(Nc2cc(C)[nH]n2)c2ccccc2n1`, for which the growth is -31.6% (active).

As to `CCOC(=O)c1nc(Nc2cc(C)[nH]n2)c2ccccc2n1`, the growth is 97%.

For the compound `O=C(/C=C/c1ccc(Cl)cc1)/C=C/c1cc2ccccc2[nH]c1=O`, the growth was 62.8%.

On to `CCOC(=O)c1ccc2c(c1)nc(/C=C/c1ccc(Cl)cc1)n2-c1cc(C(C)(C)C)[nH]n1`, for which the growth is 74.6%.

With `CC(=O)OCC(=O)C1CCC=CC1OC(C)=O` (stereo unspecified), the growth was 99.4%.

As for `COc1cc(C2CC(=O)c3c(C)nn(-c4nc5ccccc5[nH]4)c3C2)cc(OC)c1OC` (stereo unspecified), the growth is 75.9%.

In the case of `CC1(C)OCC2OC3(C(=O)O)OC(C)(C)OC3C2O1` (stereo unspecified), the growth was 106%.

Turning to `COc1ccc(C(=O)c2sc3nc(-c4ccccc4OC)ccc3c2N)cc1OC`, the growth is 66.1%.

Consider `COc1ccc(C(=O)c2sc3nc4c(cc3c2N)CCCC4)cc1OC`, for which the growth was 62.8%.

Take `Cc1ccc2c(NCCCN(C)C)c3c(C)nn(C)c3nc2c1`: the growth was 42.9%.

Turning to `Cc1ccc(NC(=O)c2sc3nc4c(cc3c2N)C(=O)CCC4)cc1C`, the growth is 52.9%.

In the case of `COc1c(C2CC(=O)Nc3c2cnn3Cc2ccco2)cc2c(c1OC)OCO2` (stereo unspecified), the growth was 32.5%.

On to `Cc1ccn2c(-c3csc(Nc4cccc(O)c4)n3)c(C)nc2c1`, for which the growth was 20.8%.

`NC(CC(=O)O)C(=O)OCc1ccccc1` (stereo unspecified): the growth is 105%.

With `O=C1Nc2ccc(Br)cc2C12CC(c1ccccc1)=NN2` (stereo unspecified), the growth is 61.7%.

Regarding `Cc1cc(Nc2nc(N3CCNCC3)nc3ccccc23)n[nH]1`, the growth was 76.1%.

As to `CCc1ccccc1NC(=O)c1sc2nc3c(cc2c1N)C(=O)CCC3`, the growth is 45.4%.

As to `CCOC(=O)N1CCN(c2nc(Nc3cc(C)[nH]n3)c3ccccc3n2)CC1`, the growth is 45.8%.

Turning to `CN1CCCCC1CCN1c2ccccc2Sc2ccc(Cl)cc21` (stereo unspecified), the growth was 71.8%.

Take `COc1c(Cl)cc(Cl)cc1Cl`: the growth is 100%.

In the case of `Cc1cc(Nc2nc(N3CCOCC3)nc3ccccc23)n[nH]1`, the growth is 60.2%.

In the case of `COc1ccc(C2CC(=O)Nc3c2c(C)nn3-c2nc3ccccc3[nH]2)cc1` (stereo unspecified), the growth was 103%.

Consider `COc1cc(-c2cc(-c3nc4ccc(Cl)cc4[nH]3)[nH]n2)cc(OC)c1OC`, for which the growth was 68.3%.

For `Cc1noc(C)c1-c1cc(O)cc(C(O)c2ccccc2)c1` (stereo unspecified), the growth was 74.5%.

Turning to `COc1ccc(-c2nc(Nc3cc(C)[nH]n3)c3ccccc3n2)cc1`, the growth was 40.1%.

For `Cc1cc(Nc2nc(-c3cccnc3)nc3ccccc23)n[nH]1`, the growth was 58.9%.

For the compound `CC#Cc1nc2ccccc2c(=O)[nH]1`, the growth was 35.3%.

For `O=C(Nc1ccc(F)cc1)Nc1ccc(CCO)cc1`, the growth was 101%.

For `CCCCNC(=O)NS(=O)(=O)c1ccc(N2N=C(c3cc(C)ccc3C)CC2c2cc(OC)c(OC)c(OC)c2)cc1` (stereo unspecified), the growth is 73.7%.

`COc1cc(C2C(C(=O)c3cccs3)=C(O)C(=O)N2CCN2CCOCC2)cc(OC)c1OC` (stereo unspecified): the growth was 104%.

On to `NCc1cn2cc(Cl)sc2n1`, for which the growth was 105%.

With `CCCCCCCCCCCCN1CCCC(C)C1` (stereo unspecified), the growth is 95.9%.

As for `O=c1c2cccc3c(Nc4ccccn4)ccc(c32)c2nc3ccccc3n12`, the growth was 71.7%.

Take `Cc1ccc(S(=O)(=O)N(CCc2ccc(Cl)cc2)S(=O)(=O)c2ccc(C)cc2)cc1`: the growth is 105%.

As for `O=C(N/N=C/c1ccc(O)cc1O)c1cccnc1`, the growth was 57.2%.

Regarding `CNC(=S)N/N=C/CSC/C=N/NC(=S)NC`, the growth is 104%.

For `COc1ccc(-c2c(C)noc2-c2ccc(O)cc2O)cc1`, the growth is 85.7%.
